Source: the supplement of paper PMC10849652
Targets with a hit are over-represented here; the source holds about 7,900 in all. About 0.6% of all pairs of compound and target were hits. Values without a mark were called inactive.

Legend:
Assay in all cases: log2 fold change, soluble protein after heating vs DMSO (PISA); higher = thermal stabilisation; K562 cells, 10 uM, 30 min; active = over 0.2 and 3.5 SD of the protein, either way, in both replicates (recomputed)
[1] = compound: C#Cc1cccc(Nc2ncnc3cc(OCCOC)c(OCCOC)cc23)c1 [erlotinib]
Summary of the method: (§1)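 K562 cells at 2×10^6 cells/mL were treated for 30 min with 10 μM compound, and aliquots were heated for 3 min over 48°C-58°C before pooling. Extraction used PBS with 0.5% NP-40 at 4°C, and soluble protein was the supernatant after 21,000xg for 90 min, measured by TMTpro 16plex LC-MS/MS with channel sums equalised. Thermal stability values, relative to control samples and from duplicates, are log2 fold changes.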

[2] = compound: C/C(=N\NC(=O)C1=CC(=CC=C1)S(=O)(=O)N2CCOCC2)/C3=C(C=CC(=C3)Cl)O
Summary of the method: as §1

[3] = compound: C1=CC(=C(C=C1Cl)C2=NC3=NC=CN=C3C(=N2)NC4=CC=NC=C4)F
Summary of the method: as §1

[4] = compound: C1=CC(=CC=C1C2=NC3=C(N2)C=C(C=C3)C(=O)N)OC4=CC=C(C=C4)Cl
Summary of the method: as §1

[5] = compound: C1=CC2=C(C=CC(=C2)/C=C\3/C(=O)NC(=NCC4=CC=CS4)S3)N=C1
Summary of the method: as §1

[6] = compound: C1=CC2=NC=CN=C2C=C1/C=C/3\C(=O)NC(=O)S3
Summary of the method: as §1

[7] = compound: C1=CC=C(C=C1)C2=NC(=C(N2)C3=CC=NC=C3)C4=CC(=C(C=C4)Cl)O
Summary of the method: as §1

[8] = compound: C1=CC=C2C(=C1)C3=NNC4=CC=CC(=C43)C2=O
Summary of the method: as §1

[9] = compound: C1CCN(C1)C(=O)NC2=CC=CC(=C2)NC3=NC=C(C(=N3)NCCC4=CN=CN4)Br
Summary of the method: as §1

[10] = compound: C1CN(CCC1(CC2=CC=C(C=C2)Cl)N)C3=NC=NC4=C3C=CN4
Summary of the method: as §1

Sequence of UniProt Q93074 (Q93074 whole entry, looked up): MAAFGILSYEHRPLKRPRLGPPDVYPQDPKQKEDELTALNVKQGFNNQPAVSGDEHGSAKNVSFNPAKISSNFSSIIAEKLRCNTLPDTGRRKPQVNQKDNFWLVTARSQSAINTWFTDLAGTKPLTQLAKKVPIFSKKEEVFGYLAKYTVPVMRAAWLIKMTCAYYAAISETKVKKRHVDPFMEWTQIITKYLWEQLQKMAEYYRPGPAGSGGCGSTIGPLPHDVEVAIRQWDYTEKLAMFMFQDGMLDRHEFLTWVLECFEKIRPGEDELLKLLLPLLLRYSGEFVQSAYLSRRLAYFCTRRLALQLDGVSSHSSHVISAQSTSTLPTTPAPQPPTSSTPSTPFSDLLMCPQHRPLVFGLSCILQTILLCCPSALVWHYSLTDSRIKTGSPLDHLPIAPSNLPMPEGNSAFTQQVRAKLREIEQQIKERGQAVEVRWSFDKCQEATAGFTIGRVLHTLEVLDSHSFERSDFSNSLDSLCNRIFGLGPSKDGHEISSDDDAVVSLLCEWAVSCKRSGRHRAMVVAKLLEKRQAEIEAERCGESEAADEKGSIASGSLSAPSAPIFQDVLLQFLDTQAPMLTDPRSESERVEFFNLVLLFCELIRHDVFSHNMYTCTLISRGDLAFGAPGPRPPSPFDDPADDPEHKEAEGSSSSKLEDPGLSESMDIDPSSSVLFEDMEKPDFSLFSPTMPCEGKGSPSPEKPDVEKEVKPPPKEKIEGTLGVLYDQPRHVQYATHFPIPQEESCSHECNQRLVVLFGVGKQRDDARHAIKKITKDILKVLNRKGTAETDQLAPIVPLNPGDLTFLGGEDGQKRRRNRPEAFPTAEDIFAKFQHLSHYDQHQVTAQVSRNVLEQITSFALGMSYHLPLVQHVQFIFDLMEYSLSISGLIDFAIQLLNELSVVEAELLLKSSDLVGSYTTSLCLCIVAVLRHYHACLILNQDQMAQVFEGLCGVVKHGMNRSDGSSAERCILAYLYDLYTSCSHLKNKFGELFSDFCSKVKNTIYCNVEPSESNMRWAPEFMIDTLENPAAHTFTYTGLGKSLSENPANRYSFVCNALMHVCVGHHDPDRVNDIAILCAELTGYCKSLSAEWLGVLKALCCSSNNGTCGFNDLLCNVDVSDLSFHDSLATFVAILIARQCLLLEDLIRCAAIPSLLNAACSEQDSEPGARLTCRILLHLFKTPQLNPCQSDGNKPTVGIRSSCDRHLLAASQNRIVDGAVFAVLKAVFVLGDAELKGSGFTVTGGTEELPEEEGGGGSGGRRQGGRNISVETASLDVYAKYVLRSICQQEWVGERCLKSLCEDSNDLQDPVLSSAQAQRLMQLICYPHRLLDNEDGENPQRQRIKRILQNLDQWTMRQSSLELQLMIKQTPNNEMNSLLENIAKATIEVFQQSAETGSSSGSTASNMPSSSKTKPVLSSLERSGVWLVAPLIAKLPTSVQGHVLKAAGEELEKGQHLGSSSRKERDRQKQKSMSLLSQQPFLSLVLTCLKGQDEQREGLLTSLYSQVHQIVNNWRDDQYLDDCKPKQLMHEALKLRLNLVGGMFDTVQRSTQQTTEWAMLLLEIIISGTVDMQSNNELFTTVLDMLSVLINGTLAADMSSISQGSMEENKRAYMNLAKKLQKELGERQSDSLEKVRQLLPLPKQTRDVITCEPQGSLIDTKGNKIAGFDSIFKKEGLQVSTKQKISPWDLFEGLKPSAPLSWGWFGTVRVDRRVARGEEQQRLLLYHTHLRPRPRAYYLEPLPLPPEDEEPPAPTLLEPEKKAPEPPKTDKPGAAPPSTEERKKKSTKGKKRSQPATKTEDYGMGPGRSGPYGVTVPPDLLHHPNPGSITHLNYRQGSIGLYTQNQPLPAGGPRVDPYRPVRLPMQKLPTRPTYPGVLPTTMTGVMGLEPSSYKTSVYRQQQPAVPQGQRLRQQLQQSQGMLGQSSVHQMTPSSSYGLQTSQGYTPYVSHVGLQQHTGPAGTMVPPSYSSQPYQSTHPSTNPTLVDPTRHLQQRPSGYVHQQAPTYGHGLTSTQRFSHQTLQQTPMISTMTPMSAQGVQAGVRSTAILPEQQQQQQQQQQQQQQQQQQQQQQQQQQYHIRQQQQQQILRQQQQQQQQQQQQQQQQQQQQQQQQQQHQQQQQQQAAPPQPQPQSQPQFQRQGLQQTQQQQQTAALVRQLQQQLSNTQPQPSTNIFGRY
Sequence of UniProt O00629 (O00629 whole entry, looked up): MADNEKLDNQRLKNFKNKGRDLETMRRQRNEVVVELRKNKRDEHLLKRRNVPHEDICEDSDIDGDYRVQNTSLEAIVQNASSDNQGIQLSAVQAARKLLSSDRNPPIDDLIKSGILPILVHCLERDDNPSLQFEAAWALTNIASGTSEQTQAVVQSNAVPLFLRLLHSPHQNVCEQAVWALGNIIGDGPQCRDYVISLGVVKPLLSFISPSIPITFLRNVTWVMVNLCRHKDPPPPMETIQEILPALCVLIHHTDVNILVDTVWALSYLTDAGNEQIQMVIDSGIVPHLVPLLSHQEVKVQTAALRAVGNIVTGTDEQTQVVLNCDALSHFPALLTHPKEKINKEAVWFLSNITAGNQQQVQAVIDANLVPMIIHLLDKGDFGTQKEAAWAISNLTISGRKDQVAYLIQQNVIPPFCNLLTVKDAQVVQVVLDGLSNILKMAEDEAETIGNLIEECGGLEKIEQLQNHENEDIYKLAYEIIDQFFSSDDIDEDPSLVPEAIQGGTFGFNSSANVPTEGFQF
Sequence of UniProt Q9NQG6 (Q9NQG6 whole entry, looked up): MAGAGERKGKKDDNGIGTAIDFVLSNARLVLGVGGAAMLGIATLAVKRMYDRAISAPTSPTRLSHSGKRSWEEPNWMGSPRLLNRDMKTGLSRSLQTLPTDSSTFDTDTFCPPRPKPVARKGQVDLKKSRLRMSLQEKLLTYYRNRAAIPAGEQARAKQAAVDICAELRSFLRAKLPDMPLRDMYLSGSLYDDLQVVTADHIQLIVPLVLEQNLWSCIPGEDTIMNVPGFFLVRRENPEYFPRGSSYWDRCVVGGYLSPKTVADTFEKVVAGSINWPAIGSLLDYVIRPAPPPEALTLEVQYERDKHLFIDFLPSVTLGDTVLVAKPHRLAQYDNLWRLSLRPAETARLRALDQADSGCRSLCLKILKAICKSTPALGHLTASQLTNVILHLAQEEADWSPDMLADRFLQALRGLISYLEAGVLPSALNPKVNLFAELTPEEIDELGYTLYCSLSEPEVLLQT
Sequence of UniProt Q9BQD3 (Q9BQD3 whole entry, looked up): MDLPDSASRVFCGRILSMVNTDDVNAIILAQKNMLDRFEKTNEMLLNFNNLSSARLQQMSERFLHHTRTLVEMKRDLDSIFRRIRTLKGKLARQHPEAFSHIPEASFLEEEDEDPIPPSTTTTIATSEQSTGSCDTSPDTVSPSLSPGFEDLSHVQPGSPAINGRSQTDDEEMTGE
Sequence of UniProt Q9BU23 (Q9BU23 whole entry, looked up): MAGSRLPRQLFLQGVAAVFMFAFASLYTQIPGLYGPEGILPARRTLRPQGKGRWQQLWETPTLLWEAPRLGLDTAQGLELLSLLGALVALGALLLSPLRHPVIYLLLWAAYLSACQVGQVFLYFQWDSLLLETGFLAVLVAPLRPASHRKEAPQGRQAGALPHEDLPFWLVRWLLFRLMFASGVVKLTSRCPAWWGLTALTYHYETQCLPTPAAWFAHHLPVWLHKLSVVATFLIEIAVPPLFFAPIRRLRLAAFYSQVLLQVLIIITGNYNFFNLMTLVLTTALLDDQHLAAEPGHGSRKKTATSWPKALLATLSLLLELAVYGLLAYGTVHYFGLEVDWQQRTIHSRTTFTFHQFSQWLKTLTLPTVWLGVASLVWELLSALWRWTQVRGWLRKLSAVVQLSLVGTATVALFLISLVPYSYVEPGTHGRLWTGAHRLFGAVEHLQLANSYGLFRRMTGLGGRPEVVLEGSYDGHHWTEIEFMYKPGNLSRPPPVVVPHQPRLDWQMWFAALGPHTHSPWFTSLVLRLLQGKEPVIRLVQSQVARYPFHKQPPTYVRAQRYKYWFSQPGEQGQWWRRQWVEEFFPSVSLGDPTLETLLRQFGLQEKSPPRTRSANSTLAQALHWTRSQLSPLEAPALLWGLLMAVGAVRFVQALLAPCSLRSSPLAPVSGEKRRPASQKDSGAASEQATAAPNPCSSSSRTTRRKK
Sequence of UniProt O95372 (O95372 whole entry, looked up): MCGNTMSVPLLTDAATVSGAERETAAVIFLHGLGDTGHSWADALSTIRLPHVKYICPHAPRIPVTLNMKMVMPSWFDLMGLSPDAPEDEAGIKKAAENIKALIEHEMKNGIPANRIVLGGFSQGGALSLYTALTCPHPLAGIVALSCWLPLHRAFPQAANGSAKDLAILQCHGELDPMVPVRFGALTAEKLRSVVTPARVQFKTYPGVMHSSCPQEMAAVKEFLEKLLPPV
Sequence of UniProt Q71RC2 (Q71RC2 whole entry, looked up): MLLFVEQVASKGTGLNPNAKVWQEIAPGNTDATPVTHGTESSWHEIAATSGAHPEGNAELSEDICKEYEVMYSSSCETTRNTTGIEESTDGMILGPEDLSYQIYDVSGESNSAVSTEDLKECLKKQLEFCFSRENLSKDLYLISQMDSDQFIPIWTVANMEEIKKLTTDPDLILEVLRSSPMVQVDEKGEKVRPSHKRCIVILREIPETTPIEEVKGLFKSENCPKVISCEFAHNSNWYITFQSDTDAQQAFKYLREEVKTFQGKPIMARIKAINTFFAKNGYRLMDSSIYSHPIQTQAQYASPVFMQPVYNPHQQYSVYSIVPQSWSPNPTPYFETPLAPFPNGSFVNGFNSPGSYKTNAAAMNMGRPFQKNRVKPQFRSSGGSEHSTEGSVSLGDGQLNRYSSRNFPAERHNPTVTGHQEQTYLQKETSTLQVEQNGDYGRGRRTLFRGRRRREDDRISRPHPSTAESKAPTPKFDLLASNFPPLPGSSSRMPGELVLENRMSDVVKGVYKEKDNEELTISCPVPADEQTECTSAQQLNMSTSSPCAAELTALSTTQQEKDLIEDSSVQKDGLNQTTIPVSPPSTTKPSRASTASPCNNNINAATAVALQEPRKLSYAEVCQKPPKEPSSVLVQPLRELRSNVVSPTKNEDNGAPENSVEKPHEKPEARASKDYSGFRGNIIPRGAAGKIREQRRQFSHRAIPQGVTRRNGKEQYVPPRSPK

Target	log2 fold change [1]	log2 fold change [2]	log2 fold change [3]	log2 fold change [4]	log2 fold change [5]	log2 fold change [6]	log2 fold change [7]	log2 fold change [8]	log2 fold change [9]	log2 fold change [10]
IGFBP2 (UniProt P18065)	-0.074	-0.023	-0.146	0.3	0.054	0.03	0.09	-0.209	0.065	0.039
MFGE8 (UniProt Q08431)	-0.135	-0.032	-0.149	0.045	-0.059	-0.024	0.024	0.095	-0.041	-0.066
MAP3K4 isoform 2 (UniProt Q9Y6R4)	-0.027	0.019	0.036	-0.023	0.039	-0.017	-0.023	-0.031	0.034	0.07
MAP2K3 isoform 3 (UniProt P46734)	-0.011	0.05	0.002	0.009	0.036	0.017	0.046	-0.057	0.016	-0.006
KDM1A isoform 2 (UniProt O60341)	0.059	0.039	0.006	-0.028	0.075	-0.015	0.059	-0.026	-0.03	-0.069
KNTC1 (UniProt P50748)	0.102	0.068	0.029	-0.039	0.019	0.034	-0.065	-0.012	0.001	-0.004
MED12 isoform 2 (UniProt Q93074)	0.022	0.04	-0.031	0.188	0.101	0.121	0.012	-0.361	0.193	-0.11
LIMA1 isoform 4 (UniProt Q9UHB6)	-0.015	-0.062	-0.039	0.069	0.038	-0.015	0.022	0.054	0	-0.039
LARP4 isoform 4 (UniProt Q71RC2)	0.015	0.007	-0.123	0.055	0.086	0.002	-0.028	-0.044	-0.004	-0.035
LMNB2 (UniProt Q03252)	0.027	0.062	0.001	0.025	-0.042	0.099	-0.066	-0.186	-0.167	0.001
MIEF1 (UniProt Q9NQG6)	0.009	0.03	0.104	0.021	0.072	0.001	0.025	-0.027	-0.028	-0.021
IMMT isoform 2 (UniProt Q16891)	-0.057	0.043	0.051	-0.022	-0.07	-0.021	-0.026	0.021	0.007	0.047
MED7 (UniProt O43513)	0.065	-0.109	0.041	0.053	0.065	0.015	0.017	-0.152	-0.114	0.039
INPP1 (UniProt P49441)	0.014	0.006	0.073	0.059	0.042	-0.01	0.005	0.044	0.01	-0.101
KXD1 (UniProt Q9BQD3)	0.069	0.018	0.011	-0.005	0.083	0.024	0.01	0.018	0.022	0.036
LRBA (UniProt P50851)	0.007	0.024	0.068	0.002	0.031	0.051	0.011	-0.002	0.012	0.015
LYPLA2 (UniProt O95372)	-0.008	0.021	0.345 (active)	-0.01	0.081	0.097	0.14	-0.016	-0.084	-0.122
IGF2R (UniProt P11717)	-0.052	0	0	0.025	-0.012	0.003	0.009	-0.021	0.002	0.012
KRAS isoform 2 (UniProt P01116)	-0.035	-0.011	0.006	0.029	0.005	0.019	0.002	-0.03	0.045	-0.084
KIF3B (UniProt O15066)	-0.015	0.016	-0.015	-0.108	-0.02	0.004	-0.029	0.077	-0.101	-0.039
MEPCE (UniProt Q7L2J0)	0.063	0.064	-0.022	-0.002	0.039	-0.01	0.103	0.024	-0.049	-0.047
KIF13A (UniProt Q9H1H9)	0.065	-0.026	-0.031	0.017	0.056	-0.009	-0.027	-0.055	-0.043	0.072
MAPKAPK5 (UniProt Q8IW41)	0.249 (active)	-0.249	0.024	-0.087	0.019	0.052	0.043	0.025	-0.033	0.012
KCTD2 (UniProt Q14681)	0.177	-0.154	-0.125	-0.126	0.158	-0.062	0.055	-0.106	0.26	-0.005
MGST3 (UniProt O14880)	-0.025	-0.03	0.013	0.003	0.006	0.041	-0.022	-0.023	0.019	0.016
KPNA4 (UniProt O00629)	0.016	0.023	0.037	0.023	0.005	0.03	0.027	-0.024	0.003	0.003
LRBA, A0A494BZW2	0.111	0.022	0.283	0.124	-0.055	0.061	-0.105	-0.013	0.097	0.189
KSR1 (UniProt Q8IVT5)	0.082	0.004	0.044	-0.044	0.162	0.058	0.185	-0.106	-0.088	0.058
LMF2 (UniProt Q9BU23)	-0.017	0.002	-0.005	0.434 (active)	0.055	-0.012	0.006	0.052	-0.021	0.021
ITM2B (UniProt Q9Y287)	0.099	-0.012	-0.122	0.041	0	0.042	0.068	-0.12	-0.066	0.027
